# Measurements as given in PubChem BioAssay.
# Calls of active or inactive are those of the source.
# Assays:
# [1] = small molecules captured by biotinylated probe aFSTL3 – biochemical, small-molecule microarray, fluorescence 635/667, stem cell growth factor project, primary screen (AID 1064); settings: higher = more signal;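 note: measures binding of the biotinylated anti-FSTL3 antibody to printed compounds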
# [2] = binders from COS7 lysate, DM2A8 probe, primary screen, torsin A project, cell lysate, small-molecule microarray, fluorescence 635/667 (AID 1065); settings: higher = more signal, COS7 lysate expressing mutant human TOR1A
# [3] = small molecules captured by biotinylated probe aFGF2 – biochemical, small-molecule microarray, fluorescence 635/667, stem cell growth factor project, primary screen (AID 1067); settings: higher = more signal;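 note: measures binding of biotinylated aFGF2 protein to printed compounds on slides; z-score merges feature fluorescence and signal-to-noise across triplicate slides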
# [4] = small molecules captured by biotinylated probe aFGF10 – biochemical, small-molecule microarray, fluorescence 635/667, stem cell growth factor project, primary screen (AID 1071); settings: higher = more signal;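 note: score merges 667 nm spot intensity and signal to noise from triplicate slides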
# [5] = molecular target: Neurogenic locus notch homolog protein 2 (Homo sapiens) (UniProt Q04721); experiment: small molecules binding Notch2 protein – biochemical, small-molecule microarray, 635 nm fluorescence, stem cell growth factors, primary screen (AID 1073); settings: higher = more signal
# [6] = molecular target: Pro-neuregulin-1, membrane-bound isoform (Homo sapiens) (UniProt Q02297); experiment: small molecules binding neuregulin-1 protein – biochemical, small-molecule microarray, fluorescence 635/667, psychiatric disease protein project, primary screen (AID 1075); settings: NRG1 binding, 635 nm fluorescence, higher = more signal;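 note: score combines 667 nm spot fluorescence with signal to noise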
# Sequence of Pro-neuregulin-1, membrane-bound isoform (Homo sapiens) (Q02297 whole entry, looked up, the tested form may be a part, canonical isoform): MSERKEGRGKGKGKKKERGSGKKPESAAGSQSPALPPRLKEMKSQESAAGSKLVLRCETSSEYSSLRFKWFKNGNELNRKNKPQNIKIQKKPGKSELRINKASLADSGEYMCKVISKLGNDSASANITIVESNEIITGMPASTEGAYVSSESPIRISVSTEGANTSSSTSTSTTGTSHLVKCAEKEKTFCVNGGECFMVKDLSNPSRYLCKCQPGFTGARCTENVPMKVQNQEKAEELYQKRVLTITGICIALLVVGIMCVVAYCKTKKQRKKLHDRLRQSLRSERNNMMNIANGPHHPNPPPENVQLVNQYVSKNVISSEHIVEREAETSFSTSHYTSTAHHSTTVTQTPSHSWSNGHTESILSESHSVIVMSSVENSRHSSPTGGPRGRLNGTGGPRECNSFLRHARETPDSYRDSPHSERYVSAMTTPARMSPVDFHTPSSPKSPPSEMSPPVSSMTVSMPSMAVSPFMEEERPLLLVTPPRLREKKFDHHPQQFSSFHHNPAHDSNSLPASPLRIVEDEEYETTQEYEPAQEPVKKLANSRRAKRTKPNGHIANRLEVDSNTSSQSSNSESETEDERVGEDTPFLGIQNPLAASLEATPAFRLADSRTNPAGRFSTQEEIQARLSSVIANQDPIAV
# [7] = test system: Neuregulin-1 EGF-like domain; experiment: small molecules binding NRG1 EGF domain – biochemical, small-molecule microarray, 635 nm fluorescence, primary screen (AID 1081); settings: higher = more signal;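 note: binding of the protein to compounds printed on small-molecule microarray slides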
# [8] = FRG1 expression reporter modulators in myotubes – cell-based, C2C12 myotubes, firefly/Renilla luciferase, luminescence, FRG1 inhibition for FSHD, primary screen (AID 1084); settings: FRG1 promoter luciferase, higher = more signal, called active from +8 up or from −8 down
# [9] = small molecules captured by biotinylated probe aFST – biochemical, small-molecule microarray, fluorescence 635/667, stem cell growth factor project, primary screen (AID 1086); settings: higher = more signal;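 note: score merges 667 nm fluorescence with signal-to-noise of each printed compound spot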
# [10] = binders of probe aHhip on microarray, primary screen, stem cell growth factor project, biochemical, small-molecule microarray, fluorescence 635/667 (AID 1087); settings: higher = more signal;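 note: score merges spot fluorescence at 667nm with spot signal to noise ratio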
# [11] = test system: PRMT1 (protein arginine N-methyltransferase 1); experiment: small molecules binding arginine methyltransferase PRMT1 – biochemical, small-molecule microarray, 635 nm fluorescence, primary screen (AID 1088); settings: higher = more signal;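 note: binding of Prmt1 protein to compounds spotted on small-molecule microarray slides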
# [12] = growth effects on S. cerevisiae YJM789 – YJM789 clinical isolate, OD600, 24 h, basal, primary screen (AID 1089); settings: higher = more signal, called active from +8 up or from −8 down;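 note: growth of clinical yeast isolate S. cerevisiae YJM 789 seeded 1000 cells per well; test concentration not given here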
# [13] = S. pombe growth modifiers, basal conditions – strain 972, OD600, 24 h, no modulator, primary screen (AID 1090);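 note: basal condition with compound alone and no growth modifier present; test concentration not given here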; settings: S. pombe 972 growth, higher = more signal, called active from +8 up or from −8 down
# [14] = budding yeast growth modifiers under rapamycin – strain BY4716, OD600, 96 h, primary screen (AID 1091); note: test concentration not given here; settings: S. cerevisiae BY4716 + rapamycin, higher = more signal, called active from +8 up or from −8 down
# [15] = molecular target: Torsin-1A-interacting protein 2 (Homo sapiens) (UniProt Q8NFQ8); experiment: small molecules binding lysate-expressed LULL1 – cell lysate, human LULL1 lysate, 635/667 nm fluorescence, primary screen (AID 1092); settings: small-molecule microarray, hLULL1 lysate binding, 635 nm fluorescence; higher = more signal;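 note: probe is lysate of COS7 cells overexpressing human LULL1; score merges per-feature 667 nm fluorescence with signal-to-noise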
# Sequence of Torsin-1A-interacting protein 2 (Homo sapiens) (Q8NFQ8 whole entry, looked up): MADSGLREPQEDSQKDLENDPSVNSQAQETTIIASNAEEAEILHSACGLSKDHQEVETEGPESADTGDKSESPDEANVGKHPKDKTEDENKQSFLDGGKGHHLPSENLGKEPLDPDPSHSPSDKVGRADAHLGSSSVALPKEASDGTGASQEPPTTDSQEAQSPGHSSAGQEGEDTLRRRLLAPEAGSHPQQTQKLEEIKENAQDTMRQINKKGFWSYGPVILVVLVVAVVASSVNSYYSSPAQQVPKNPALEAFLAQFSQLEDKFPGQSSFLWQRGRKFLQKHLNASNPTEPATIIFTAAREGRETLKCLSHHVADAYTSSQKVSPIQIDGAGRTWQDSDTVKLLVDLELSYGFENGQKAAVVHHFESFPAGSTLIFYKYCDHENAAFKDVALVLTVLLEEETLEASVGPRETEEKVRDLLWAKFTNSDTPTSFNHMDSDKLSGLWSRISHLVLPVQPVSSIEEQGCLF
# [16] = optical density change of DRC41 E. coli – strain DRC41, OD650, 24 h, E. coli filamentation project, primary screen (AID 1093);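 note: MC1000 strain lacking acrAB efflux and sulA so SOS filamentation is blocked; test concentration not given here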; settings: E. coli DRC41 growth, higher = more signal, called active from +8 up or from −8 down
# [17] = probe aLefty2 binding to arrayed compounds – biochemical, biotinylated probe, 635/667 nm fluorescence, primary screen (AID 1094); settings: small-molecule microarray, higher = more signal;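 note: score merges spot fluorescence near 667 nm with spot signal-to-noise ratio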
# [18] = test system: Noggin (protein binding on small-molecule microarray); experiment: small molecules binding Noggin protein – biochemical, 635/667 nm fluorescence, primary screen (AID 1095); settings: 635 nm fluorescence, higher = more signal;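 note: score merges 667 nm feature fluorescence with signal to noise over triplicate slides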
# [19] = molecular target: Neurogenic locus notch homolog protein 3 (Homo sapiens) (UniProt Q9UM47); experiment: small molecules binding NOTCH3 protein – biochemical, 635/667 nm fluorescence, primary screen (AID 1096); settings: small-molecule microarray, 635 nm fluorescence, higher = more signal
# Sequence of Neurogenic locus notch homolog protein 3 (Homo sapiens) (Q9UM47 whole entry, looked up): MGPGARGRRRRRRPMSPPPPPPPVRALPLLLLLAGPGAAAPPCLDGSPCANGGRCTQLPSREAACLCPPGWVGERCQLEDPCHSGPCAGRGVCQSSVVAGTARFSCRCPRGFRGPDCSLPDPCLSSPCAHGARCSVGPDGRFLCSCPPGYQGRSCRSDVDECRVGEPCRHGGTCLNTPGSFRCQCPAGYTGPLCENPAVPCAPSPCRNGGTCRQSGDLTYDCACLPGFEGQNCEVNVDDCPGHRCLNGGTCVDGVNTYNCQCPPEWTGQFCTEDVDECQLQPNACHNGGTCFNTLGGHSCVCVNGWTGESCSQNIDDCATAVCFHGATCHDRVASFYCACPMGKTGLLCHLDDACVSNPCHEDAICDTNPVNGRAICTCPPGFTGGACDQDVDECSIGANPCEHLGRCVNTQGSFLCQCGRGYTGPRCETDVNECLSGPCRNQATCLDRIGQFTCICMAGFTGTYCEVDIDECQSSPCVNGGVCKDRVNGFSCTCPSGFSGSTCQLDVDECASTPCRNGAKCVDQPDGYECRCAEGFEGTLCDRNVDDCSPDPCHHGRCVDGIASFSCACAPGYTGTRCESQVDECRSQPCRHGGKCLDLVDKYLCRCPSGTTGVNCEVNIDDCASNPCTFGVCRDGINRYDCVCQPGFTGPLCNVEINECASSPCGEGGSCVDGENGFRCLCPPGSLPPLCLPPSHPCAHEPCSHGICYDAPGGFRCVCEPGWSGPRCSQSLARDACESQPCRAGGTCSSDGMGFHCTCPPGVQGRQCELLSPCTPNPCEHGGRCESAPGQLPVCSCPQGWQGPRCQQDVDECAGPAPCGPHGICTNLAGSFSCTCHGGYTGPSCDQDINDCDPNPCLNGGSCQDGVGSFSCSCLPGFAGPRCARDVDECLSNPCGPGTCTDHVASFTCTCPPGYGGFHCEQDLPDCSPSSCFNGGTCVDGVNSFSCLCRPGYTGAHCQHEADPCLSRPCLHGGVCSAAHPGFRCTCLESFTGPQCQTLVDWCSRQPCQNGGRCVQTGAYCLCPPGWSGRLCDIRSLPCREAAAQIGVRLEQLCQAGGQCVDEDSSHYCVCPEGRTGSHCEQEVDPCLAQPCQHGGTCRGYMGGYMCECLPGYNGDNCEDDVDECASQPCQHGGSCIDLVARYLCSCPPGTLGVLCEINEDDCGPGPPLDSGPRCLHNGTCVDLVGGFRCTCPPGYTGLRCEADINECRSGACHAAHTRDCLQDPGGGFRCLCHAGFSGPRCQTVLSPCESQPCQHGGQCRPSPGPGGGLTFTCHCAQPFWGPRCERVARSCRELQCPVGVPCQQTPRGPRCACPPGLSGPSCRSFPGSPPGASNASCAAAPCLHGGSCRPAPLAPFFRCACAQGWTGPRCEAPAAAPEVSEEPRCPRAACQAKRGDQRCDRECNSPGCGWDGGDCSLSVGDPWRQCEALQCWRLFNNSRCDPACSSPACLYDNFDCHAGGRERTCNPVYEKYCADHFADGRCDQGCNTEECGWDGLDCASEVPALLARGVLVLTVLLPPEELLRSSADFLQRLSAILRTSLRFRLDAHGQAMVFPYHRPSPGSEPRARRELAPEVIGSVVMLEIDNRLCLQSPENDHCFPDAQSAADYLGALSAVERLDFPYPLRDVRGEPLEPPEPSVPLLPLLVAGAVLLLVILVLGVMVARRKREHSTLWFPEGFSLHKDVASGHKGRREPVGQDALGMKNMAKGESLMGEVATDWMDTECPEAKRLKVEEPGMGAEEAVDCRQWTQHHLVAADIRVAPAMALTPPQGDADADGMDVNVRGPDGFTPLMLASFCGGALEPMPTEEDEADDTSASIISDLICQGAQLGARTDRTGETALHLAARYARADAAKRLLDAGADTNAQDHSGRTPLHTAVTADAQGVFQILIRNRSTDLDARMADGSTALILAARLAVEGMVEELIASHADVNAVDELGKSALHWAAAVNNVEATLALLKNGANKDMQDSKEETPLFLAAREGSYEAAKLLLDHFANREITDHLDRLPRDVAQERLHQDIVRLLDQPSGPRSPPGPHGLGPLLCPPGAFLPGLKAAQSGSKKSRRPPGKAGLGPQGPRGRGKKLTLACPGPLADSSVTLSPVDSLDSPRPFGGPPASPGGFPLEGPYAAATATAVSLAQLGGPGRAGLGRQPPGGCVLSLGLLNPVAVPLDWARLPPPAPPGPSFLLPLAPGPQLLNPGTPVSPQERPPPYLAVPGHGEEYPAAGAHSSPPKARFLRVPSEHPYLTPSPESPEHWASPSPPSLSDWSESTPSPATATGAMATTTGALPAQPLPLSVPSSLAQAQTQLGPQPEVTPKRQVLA
# [20] = probe aEGFR binding to arrayed compounds – biochemical, biotinylated probe, 635/667 nm fluorescence, primary screen (AID 1097); settings: small-molecule microarray, higher = more signal;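 note: probe is a biotinylated anti-EGFR antibody binding compounds printed on slides; score combines fluorescence near 667 nm and signal to noise of each spot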
Compound,composite z-score [1],composite z-score [2],composite z-score [3],composite z-score [4],composite z-score [5],composite z-score [6],composite z-score [7],z-score [8],composite z-score [9],composite z-score [10],composite z-score [11],z-score [12],z-score [13],z-score [14],composite z-score [15],z-score [16],composite z-score [17],composite z-score [18],composite z-score [19],composite z-score [20]
CC(C)(C)N1C(=O)[C@H]2[C@@H]3C(=CC[C@H]2C1=O)C(=O)[C@H]1O[C@H]1[C@H]3O,-0.293,1.62,-0.226,0.25,-0.573,-0.261,0.17,9.15 (active),-0.546,0.0024,0.34,-2.18 (inactive),-4.57 (inactive),-1.63 (inactive),-0.758,-2 (inactive),-0.338,-0.0454,-0.615,-0.152
Cc1ccc(S(=O)(=O)N[C@@H]2COC(=O)CC=C[C@@H](C)[C@H](NS(=O)(=O)c3ccc(C)cc3)COC(=O)[C@H](C)NC(=O)CC=C[C@H]2C)cc1,0.166,0.264,-0.11,-0.0539,-1.12,-0.921,-0.744,-0.138 (inactive),-0.18,-0.216,-0.287,-0.0073 (inactive),0.13 (inactive),0.147 (inactive),-0.865,0.715 (inactive),-0.291,0.354,-0.632,-0.16
CC(C)CON=C1C[C@@H](O)[C@@H](O)[C@@H]2[C@@H]3C(=O)N(Cc4ccccc4)C(=O)[C@@H]3CC[C@H]12,-0.467,0.0791,-0.143,-0.0185,0.587,0.349,0.0796,0.602 (inactive),-0.153,-0.204,-0.238,-0.549 (inactive),-0.449 (inactive),-1.17 (inactive),0.12,0.843 (inactive),-0.117,0.454,0.824,0.088
O=C(NN=C1C[C@@H](O)[C@@H](O)[C@@H]2[C@@H]3C(=O)N(Cc4ccccc4)C(=O)[C@@H]3CC[C@H]12)OCc1ccccc1,-0.286,0.897,-0.0996,0.378,0.226,-0.153,-0.15,0.157 (inactive),0.122,0.0373,-0.38,-0.79 (inactive),-0.815 (inactive),-1.27 (inactive),-0.845,0.399 (inactive),-0.269,0.382,0.577,-0.0796
CC(C)=CCCC(C)=CCON=C1C[C@@H](O)[C@@H](O)[C@@H]2[C@@H]3C(=O)N([C@@H](C)c4ccccc4)C(=O)[C@@H]3CC[C@@H]12,-0.465,-0.0543,-0.0493,0.374,0.449,0.137,0.661,-0.366 (inactive),0.11,-0.249,-0.744,-0.208 (inactive),0.301 (inactive),-0.362 (inactive),0.676,0.215 (inactive),-0.166,0.331,0.508,-0.111
COC(OC)[C@@H](C)[C@H](OC)[C@@H](C)[C@H](OC)c1ccccc1,-0.405,0.594,-0.138,0.238,-0.0257,-0.445,-0.561,-0.406 (inactive),-0.0188,-0.0645,-0.478,-1.94 (inactive),-0.656 (inactive),-0.213 (inactive),-1.37,0.17 (inactive),0.308,0.467,0.181,-0.117
COc1cccc([C@H]2Oc3ccc(OC)cc3C(=NO[C@@H](C)c3cc(-c4c(C)cc(C)cc4C)no3)[C@@H]2O)c1,2.15,-0.187,-0.238,-1.44,-2.2,-0.144,-0.393,-3.59 (inactive),-0.391,-0.45,-0.506,0.463 (inactive),1.49 (inactive),0.626 (inactive),-0.141,-0.169 (inactive),0.25,-2.14,-2.58,-0.434
COC(=O)[C@@H]1CC[C@H](C)[C@@H](c2ccc(Br)cc2)N1C[C@H](O)CN=[N+]=[N-],-0.0566,0.143,-0.0925,0.171,-0.0324,0.374,-0.0594,0.348 (inactive),-0.193,0.478,-0.164,-0.209 (inactive),-4.62 (inactive),-2.03 (inactive),0.512,0.449 (inactive),-0.181,-0.133,-0.0269,-0.139
CCCCOC(OCCCC)C(O)CSc1ccc2ccccc2c1 (stereo not given),-0.283,0.61,-0.0599,0.291,0.525,-0.213,0.461,-1.52 (inactive),0.105,0.157,0.642,0.12 (inactive),-2.25 (inactive),0.594 (inactive),0.556,-0.419 (inactive),-0.136,0.542,0.776,-0.15
